# This is a sample that favours compounds with a hit; in the whole collection about 10% have one here.
# ALDH1A1 inh: qHTS Assay for Inhibitors of Aldehyde Dehydrogenase 1 (ALDH1A1); AID 1030, 2008; Potency, µM (top dose mostly 75.3 µM), without a hit: at the highest dose activity, negative = inhibition, hits mostly inhibitors; hit rate 7.3% among 220,000; Purified ALDH1A1, NADH fluorescence, propionaldehyde substrate;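 also: potency is read from the fitted curve at half-maximal effect; plate controls were no enzyme wells and a reference inhibitor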
# PNC inhibitor: High Content Assay for Compounds that inhibit the Assembly of the Perinucleolar Compartment. activity change (PNC), negative = inhibition, % at 10 µM. PC3M PTB-GFP, PNC prevalence imaging, 16 h; hits give low values. hit rate 3.1% among 140,000;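 active = readout at or below -70, meaning at least 70% loss of cells showing the perinucleolar compartment, a nuclear body marking cancer cells; inconclusive = readout between -30 and a set limit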;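 also: plate controls were DMSO wells for no effect and camptothecin positive control wells for full effect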
#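 PC3M cells stably expressing PTB-GFP, 750–1000 cells/well, treated 16 h at 37 °C with compound (23 nl of library stock), in duplicate. After paraformaldehyde fixation and Hoechst stain, imaged at 20x; PNC prevalence scored by image analysis.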
# LMNA splice mod: qHTS Assay for Modulators of Lamin A Splicing; HeLa LMNA splicing GFP/RFP minigene ratio, 48 h; Potency, µM (top dose mostly 46.1 µM), for the others: at the highest dose ratio change, negative = inhibition, usual class: inhibitors; hit rate 0.01% among 200,000; AID 1487, 2009; active = well fitted inhibition curve with a large enough effect in the signal ratio, with a control signal flat, not every such curve was filed as active; inconclusive = small, poorly fitted or top-dose-only effect, or effect the other way, or a change in a side signal; the % refers to the signal ratio; also: potency is read from the fitted curve at half-maximal effect
#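 Read-out is the ratio of GFP to DsRed2 object intensity, acquired by 488 nm laser-scanning cytometry on HeLa lamin A-EGFP minigene reporter cells. Compound incubation 48 hrs at 37 °C in Opti-MEM with 2% FBS; DMSO 0.5% final.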
# HPGD inh: qHTS Assay for Inhibitors of HPGD (15-Hydroxyprostaglandin Dehydrogenase) | 15-hydroxyprostaglandin dehydrogenase [NAD(+)] (Homo sapiens), P15428 | purified HPGD, NADH fluorescence kinetic, PGE2 substrate | Potency, µM, inactives show at the top dose activity change, negative = inhibition, hits mostly inhibitors | hit rate 4.3% among 150,000 | AID 894, 2007; also: potency is read from the fitted curve at half-maximal effect
#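 NADH formation kinetics: reaction with 30 uM PGE2 and 1 mM NAD+ (final), 20 nM enzyme, Tris-HCl pH 8 with Tween 20, after 15 min compound preincubation at room temperature. Fluorescence change, last versus first of five reads.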
# ALOX12 inhib: qHTS Assay for Inhibitors of 12-hLO (12-human lipoxygenase) | Polyunsaturated fatty acid lipoxygenase ALOX12 (Homo sapiens), P18054 | purified 12-hLO, xylenol orange hydroperoxide absorbance | Potency, µM (top dose mostly 57.1 µM), for the others: at the top dose activity change, negative = inhibition, usual class: inhibitors | hit rate 0.12% among 150,000; active = well fitted inhibition curve with a large enough effect; inconclusive = small, poorly fitted or top-dose-only effect; also: potency is read from the fitted curve at half-maximal effect; nearly all actives have a fitted effect of over 55% in size
# Target sequence (P18054 whole entry, looked up): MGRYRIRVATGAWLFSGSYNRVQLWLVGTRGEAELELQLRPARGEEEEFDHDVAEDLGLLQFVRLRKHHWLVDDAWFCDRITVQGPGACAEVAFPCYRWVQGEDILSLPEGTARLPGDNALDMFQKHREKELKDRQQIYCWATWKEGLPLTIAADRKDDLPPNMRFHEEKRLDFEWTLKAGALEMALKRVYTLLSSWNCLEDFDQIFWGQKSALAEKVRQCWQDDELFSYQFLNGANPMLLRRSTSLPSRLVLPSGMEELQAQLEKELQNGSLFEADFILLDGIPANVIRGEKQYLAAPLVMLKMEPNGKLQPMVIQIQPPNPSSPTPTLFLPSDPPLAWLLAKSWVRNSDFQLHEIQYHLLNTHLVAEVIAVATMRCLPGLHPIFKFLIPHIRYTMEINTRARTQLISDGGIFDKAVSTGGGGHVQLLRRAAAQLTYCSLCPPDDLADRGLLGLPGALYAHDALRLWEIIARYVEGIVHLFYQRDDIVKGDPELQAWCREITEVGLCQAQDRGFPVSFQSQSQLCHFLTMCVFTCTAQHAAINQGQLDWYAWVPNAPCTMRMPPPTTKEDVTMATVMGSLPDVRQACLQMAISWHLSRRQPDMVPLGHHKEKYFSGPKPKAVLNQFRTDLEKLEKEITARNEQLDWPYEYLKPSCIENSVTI
#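 150 nM 12hLO, 25 mM Hepes pH 7.0 + 0.01% Triton X-100; cpd preinc 15 min RT; 40 uM arachidonic acid, 30 min RT; Fe-XO 30 min; A573/A405 ratio as read-out.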
# * marks the source's active call; other numbers are inactive results; ? = inconclusive; . = no result shown; [ ] = dose if it differs, or a comment. Unless noted, calls follow the shape of the dose curve; as a rule, active = well fitted inhibition curve with a large enough effect (not every such curve was filed as active); inconclusive = small, poorly fitted or top-dose-only effect, or another doubt; inactive = no such curve, though single readings can be large or run the other way. Unless noted, % is scaled to controls: 0 for no effect and ±100 for the full control effect.
SMILES,ALDH1A1 inh,PNC inhibitor,LMNA splice mod,HPGD inh,ALOX12 inhib
COc1ccc(N=c2ssnc2Cl)cc1,1.78µM*,4.7,-6.6%,2.82µM*,?
CN1CCc2c(sc3c2C(=O)NC(c2cn(Cc4ccccc4)c4ccccc24)N3)C1 (configuration not stated),?,-103.5*,?,?,4.4%
Fc1ccc(-n2cc(-c3ccccc3)c3c(NC4CCCCC4)ncnc32)cc1,.,.,-28.8%[46 µM],.,.
Cc1cc(/C=N/n2cnnc2)c(C)n1-c1ccc(Cl)cc1Cl,?,?,8.4%,-4.6%,-2.9%
c1ccc(CO[C@H]2NCCN2Cc2ccccc2)cc1,14.4%[13.5 µM],.,.,-8.2%,1.0%[11.4 µM]
CC(=O)N1[C@H](C)C=C[C@]1(Cc1ccccc1)C(=O)NCc1ccc(C)o1,?,.,.,14.1µM*,-8.6%
COc1ccc(CCC(=O)Nc2ccc(C)c([N+](=O)[O-])c2)cc1,10µM*,?,-10.4%,12.6µM*,-0.5%
COc1ccc(OCC(=O)NC(=S)NNC(=O)COc2ccc(Br)cc2Cl)cc1,11.2µM*,.,.,.,.
CCn1c(SCC(=O)NNC(=S)Nc2ccccc2)nnc1-c1ccc(Cl)cc1,-3.4%,?,-4.2%,-8.5%,0.6%
CCOC(=O)c1c(C)n(C)c2ccc(OCC(O)Cn3nc(C)cc3C)cc12 (configuration not stated),3.4%,32.2,-7.4%,-7.2%,-4.8%
CCOC(=O)COc1ccc(C(=O)c2ccccc2)c(O)c1,-6.4%,-29.6,8.9%,15.8µM*,-2.6%
Nn1c(SCC(=O)Nc2ccc3c(c2)OCO3)nnc1-c1ccncc1,10.2%,33.8,-4.9%,-8.7%,-4.7%
Oc1ccc2ccccc2c1CNc1cnc2ccccc2c1,?,7.3,-22.0%,?,?
CCC1Oc2ccccc2N(CC(=O)Nc2ccc3c(c2)OCCO3)C1=O (configuration not stated),5.9%,-94.1*,-17.3%,-4.0%,-0.3%
CCOCCCNC(=O)c1cc2c(=O)n3cccc(C)c3nc2n1C,?,-115.7*,?,?,1.9%
O=C(CCl)Oc1ccc2occ(C(=O)c3cccs3)c2c1,0.794µM*,18.2,18.5%,-21.5%,0.9%
CCOC(=O)C1=NO[C@@]2(C=C(Br)C3(OCCCO3)[C@H]3O[C@H]32)C1,-11.7%[13.5 µM],.,.,.,.
O=C1NC(c2ccccc2)C(C(=O)c2cccs2)=C1O (configuration not stated),-11.2%,-107.1*,-1.4%,-3.3%,-2.7%
Cc1c(/C=N/Nc2ccc(F)cc2)c(O)n(C)c(=O)c1C#N,3.55µM*,.,?,.,.
O=C(Nc1ccc2c(c1)Cc1ccccc1-2)[C@@H]1[C@H](C(=O)O)[C@]2(Cl)C(Cl)=C(Cl)[C@@]1(Cl)C2(Cl)Cl,-0.7%[13.5 µM],.,.,-15.6%,-8.9%[11.4 µM]
COc1ccc(C2=NN(CN3C(=O)C(=O)c4ccccc43)C(c3ccc(Br)cc3)C2)cc1 (configuration not stated),0.282µM*,-9.8,4.2%,-6.5%,-23.4%
COc1cccc(-c2noc(CCC(=O)Nc3cccnc3)n2)c1,3.3%,-17.8,-8.1%,-4.6%,1.5%
COc1cc(Cl)c(C)cc1NC(=O)NC1COc2ccccc2C1 (configuration not stated),.,.,-9.7%[46 µM],.,.
O=C(c1csnn1)N1CCC[C@@]2(CCN(c3ccccn3)C2)C1,0.2%,.,.,-11.0%,7.4%
O=C(CSc1nc2[nH]ncc2c(=O)n1-c1ccccc1Br)NCc1ccccc1Cl,12.6µM*,.,.,.,.
Cc1cc(/C=C(\C#N)C(=O)OCC#N)c(C)n1CC(C)C,25.1µM*,.,?,.,.
COc1cccc(N2CCN(C(=O)c3ccc(CSc4nc5ccncc5[nH]4)cc3)CC2)c1,22.4µM*,19.1,?,-6.3%,-6.3%
CS(=O)(=O)N1CCc2cc(C(=O)N3CCOCC3)ccc21,15.1%,17.0,-7.0%,-17.9%,0.6%
COc1ccc(S(=O)(=O)N2CCCC(C(=O)O)C2)cc1 (configuration not stated),0.1%,?,0.0%,1.6%,14.1%

# High-throughput results as filed in PubChem.
